Results filed as inconclusive are left out. Some structures have more than one record in an assay (separate samples or runs), and their calls can disagree. Calls of active or inactive are those of the source. The calls were made as follows: active = hit-call score of the fitted dose curve at least 0.9, where 1 is the maximum; inconclusive = response in the unintended direction; inactive = score below 0.9.

The nature of this assay: Tanguay_ZF_120hpf_PFIN_legacy: (Legacy) Oregon State University Tanguay Lab 120 Hour Post-fertilization zebrafish Assay for Pectoral Fin Malformation (AID 2283648).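 Also: each larva judged yes or no for fin defect by brightfield with dead larvae skipped.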 As to the method: Tanguay_ZF_120hpf_legacy is a whole embryo, multiplexed endpoint assay using zebrafish larvae exposed for 120 hours post fertilization on a 96-well plate.Tanguay_ZF_120hpf_PFIN_legacy is one of one assay component(s) measured or calculated from the Tanguay_ZF_120hpf_legacy assay. It is designed to make measurements of zebrafish development as detected with brightfield microscopy of developing zebrafish embryos.Data from the assay component Tanguay_ZF_120hpf_PFIN_legacy was analyzed into 1 assay endpoints. This assay endpoint, Tanguay_ZF_120hpf_PFIN_legacy, was analyzed in the positive analysis fitting direction relative to DMSO as the negative control and baseline of activity. Using a type of morphology reporter, gain-of-signal activity can be used to understand changes in developmentals as they relate to the whole embryo. To generalize the intended target to other relatable targets, this assay endpoint is annotated to the zebrafish development intended target family, where the subfamily is pectoral fin morphogenesis.
Zebrafish husbandry: Tropical 5D wild-type adult zebrafish were housed in at an approximate density of 1000 per 100 gallon tank at the Sinnhuber Aquatic Research Laboratory, Oregon State University, Corvallis, OR. Each tank was kept at standard laboratory conditions of 28C on a 14-h light/10-h dark photoperiod in fish water consisting of reverse osmosis water supplemented with a commercially available salt (Instant Ocean). Spawning funnels were placed into the tanks the night prior, and embryos were collected and staged. To increase bioavailability, the chorion was enzymatically removed using pronase (63.6mg/ml, >/= 3.5U/mg, Sigma-Aldrich: P5147) at 4 hours post fertilization (hpf) using a custom automated dechorionator.Chemical exposures: Six hpf dechorionated embryos were placed 1 embryo per well in a 96-well plate prefilled with 90 ul of EM using automated embryo placement systems (AEPS). Ten microliters of each row of dilution plate 2 was added to 2 exposure plates. The final DMSO concentration used was 0.64% (vol/vol). Thirty-two embryos were also exposed to 5uM trimethyltin chloride (positive control). Plates were sealed to prevent evaporation and foil covered to reduce light exposure and kept in a 28C incubator. Embryos were statically exposed until 120 hpf. At 24 hpf, embryos were assessed for photomotor response using a custom photomotor response analysis tool (PRAT) and for developmental toxicity endpoints (MO24: mortality at 24 hpf, DP: developmental progression, SM: spontaneous movement, and NC: notochord distortion). At 120 hpf, locomotor activity was measured using Viewpoint Zebralab and assessed for 18 endpoints. Zebrafish acquisition and analysis program (ZAAP), a custom program designed to inventory, acquire, and manage zebrafish data, was used to collect developmental endpoints as either present or absent (i.e., binary responses were recorded). If mortality occurred for an embryo (at either 24 or 120 hpf), the non-mortality endpoints were not measured.
`CCC(C)(C)C(=O)OC1=C(c2ccc(Cl)cc2Cl)C(=O)OC12CCCCC2`: the molecule was called inactive.
The term AC50 denotes the midpoint of the concentration-response curve, whichever way the signal moves. Take `O=S(=O)(O)C(F)(F)C(F)(F)C(F)(F)C(F)(F)C(F)(F)C(F)(F)C(F)(F)C(F)(F)F`: the result was inactive and the half-maximal activity concentration (AC50) is 36 µM (active).
As for `O=[N+]([O-])/N=C1\NCCN1Cc1ccc(Cl)nc1`, the result was inactive.
Take `CCc1ccc(C(=O)NN(C(=O)c2cc(C)cc(C)c2)C(C)(C)C)cc1`: the molecule was classed as inactive.
Still for that read-out and setting: to `Cc1[nH]c(=O)n(C(C)(C)C)c(=O)c1Cl` belongs “inactive”.
`CC(C)(C)C(O)/C(=C\c1ccc(Cl)cc1Cl)n1cncn1` (stereo not given): the AC50 was 42.5 µM (active).
Regarding `C[C@H]1[C@H](c2ccc(Cl)cc2)SC(=O)N1C(=O)NC1CCCCC1`, the outcome was inactive.
On the same count and under the same terms, the entry for `ClC1C(Cl)C(Cl)C(Cl)C(Cl)C1Cl` (stereo not given) is “inactive”.
On the same count and under the same terms, the entry for `CC(C)N(C(=O)COc1nnc(C(F)(F)F)s1)c1ccc(F)cc1` is “inactive”; for `CCOC1Oc2ccc(OS(C)(=O)=O)cc2C1(C)C` (stereo not given) it is “inactive”.
For the molecule `C#CCN1C(=O)COc2cc(F)c(N3C(=O)C4=C(CCCC4)C3=O)cc21`, the call was inactive.
Same read-out and setting: the entry for `N#Cc1c(Cl)c(Cl)c(Cl)c(C#N)c1Cl` is “inactive”.
Consider `O=C1c2ccccc2C(=O)N1SC(Cl)(Cl)Cl`, for which the molecule was called inactive.
On the same count and under the same terms, the entry for `CNC(=O)Oc1ccccc1OC(C)C` is “inactive”; for `O=C(Nc1ccccc1)Nc1cnns1` it is “inactive”.
Same read-out and setting: the entry for `CCN(CC)C(=O)SCc1ccc(Cl)cc1` is “inactive”; for `CNC(=O)/C=C(\C)OP(=O)(OC)OC` it is “inactive”.
For the molecule `OCCOc1ccccc1`, the outcome was inactive.
Still for that read-out and setting: to `O=C(NC(=O)c1c(F)cccc1F)Nc1ccc(OC(F)(F)C(F)OC(F)(F)F)c(Cl)c1` (stereo not given) belongs “inactive”; to `COc1nn(CSP(=S)(OC)OC)c(=O)s1`, “inactive”; to `COP(=O)(OC)OC=C(Cl)Cl`, “inactive”.
For `CNC(=O)CSP(=S)(OC)OC`, the call was inactive.
Still for that read-out and setting: the entry for `CCOCN(C(=O)CCl)c1c(C)cccc1CC` is “inactive”; for `CCCN(CCOc1c(Cl)cc(Cl)cc1Cl)C(=O)n1ccnc1` it is “inactive”; for `O=S1OCC2C(CO1)C1(Cl)C(Cl)=C(Cl)C2(Cl)C1(Cl)Cl` (stereo not given) it is “inactive”.
Same read-out and setting: to `Clc1ccccc1-c1nnc(-c2ccccc2Cl)nn1` belongs “inactive”; to `CC1(C)C(C=C(Cl)Cl)C1C(=O)OC(C#N)c1ccc(F)c(Oc2ccccc2)c1` (stereo not given), “inactive”.
As to `CC[C@H](C)[C@H]1O[C@]2(C=C[C@@H]1C)C[C@@H]1C[C@@H](C/C=C(\C)[C@@H](O[C@H]3C[C@H](OC)[C@@H](O[C@H]4C[C@H](OC)[C@@H](O)[C@H](C)O4)[C@H](C)O3)[C@@H](C)/C=C/C=C3\CO[C@@H]4[C@H](O)C(C)=C[C@@H](C(=O)O1)[C@]34O)O2` (tested in a mixture with another compound), the molecule was called inactive.
As for `N#CN`, the molecule was called inactive.
Same read-out and setting: the entry for `O=C(O)C(F)(F)C(F)(F)C(F)(F)C(F)(F)C(F)(F)C(F)(F)C(F)(F)F` is “inactive”; for `CNC(=O)Oc1cccc(N=CN(C)C)c1` it is “inactive”; for `COP(=S)(OC)Oc1ccc([N+](=O)[O-])cc1` it is “inactive”.
For `CC(C)OC(=O)Nc1cccc(Cl)c1`, the molecule was classed as inactive.
Turning to `CCC(C)Nc1c([N+](=O)[O-])cc(C(C)(C)C)cc1[N+](=O)[O-]` (stereo not given), the result was inactive.
The same measure, in the same setting: to `O=C(O)COc1ccc(Cl)cc1Cl` belongs “inactive”.
Same read-out and setting: to `CCC(C)(NC(=O)c1cc(Cl)c(C)c(Cl)c1)C(=O)CCl` (stereo not given) belongs “inactive”; to `Oc1ccc(Cl)cc1Cc1ccccc1`, “inactive”; to `Oc1cc(Cl)ccc1Oc1ccc(Cl)cc1Cl`, “inactive”.
With `O=[N+]([O-])c1c(Cl)c(Cl)c(Cl)c(Cl)c1Cl`, the call was inactive.

Source of the values: PubChem BioAssay (EPA / NIEHS).
